Experimental data as given in PubChem BioAssay (NCATS).
Records with an inconclusive call do not appear. A number with no mark means an inactive call. Activity calls are given as the source filed them. Calls come from the whole dose curve; as a rule, active = well fitted cell-killing curve with a large enough effect; inconclusive = small, poorly fitted or top-dose-only effect, or effect the other way; inactive = no such curve, though single readings can be large or run the other way.

Assay: Cell Viability - LYMP2-004 (AID 966); note: nearly all actives have a fitted effect of over 65% in size;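 for activity change, negative = cytotoxicity: plate controls were DMSO only for no effect and tetraoctylammonium bromide control for full effect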
Settings: LYMP2-004 lymphoblastoid cell viability, qHTS; series mostly up to 92.2 µM; activity change, negative = cytotoxicity: at the top concentration
Source text: NIH Chemical Genomics Center [NCGC]
NIH Molecular Libraries Screening Centers Network [MLSCN]
National Institutes of Environmental Health Sciences [NIEHS]
National Toxicology Program [NTP]
We have developed a 1536-well cell-based assay for quantitative high throughput screening (qHTS) against a number of cell lines to determine in vitro cytotoxicity of small molecules. This particular assay uses a human lymphoblastoid cell line (LYMP2-004) purchased from Coriell Institute for Medical Research.
NCGC Assay Protocol Summary:
The CellTiter-Glo luminescent cell viability assay (Promega) is a homogeneous method to measure the number of viable cells in culture. The end point readout of this assay is based on quantitation of intracellular ATP, an indicator of metabolic activity, using the luciferase reaction. Luciferase catalyzes the oxidation of beetle Luciferin to oxyluciferin and light in the presence of ATP. The luminescent signal is proportional to amount of ATP present.
Using the CellTiter-Glo luminescent cell viability assay, the amount of cellular ATP was measured in the lymphoblastoid cell line with complete culture medium following compound treatment for 24 hours. The assay was performed in opaque white Kalypsys 1536-well plates. In the screen, tetraoctylammonium bromide was used as positive control. Library compounds were measured for their ability to cause acute toxicity in the cell line, as reflected by a decrease in intracellular ATP levels, in a concentration-dependent manner. […] AC50 values were determined from concentration-response data modeled with the standard Hill equation.
qHTS protocol for CellTiter Glo lymphoblastoid cellular assay
[Step] [Parameter] [Value] [Description]
1. Reagent; 5 uL; 2500 lymphoblastoid cells/well
2. Time; 5 hr; 37 C incubation
4. Controls; 23 nL; Tetraoctylammonium bromide 6.4pM to 92 uM
5. Time; 24 hr; 37 C incubation
6. Reagent; 5 uL; CellTiter Glo reagent
7. Time; 30 min; Room Temperature
8. Detection; Luminescence; Viewlux plate reader
Keywords: cell viability, cytotoxicity, lymphoblastoid cell line, luminescence, NTPHTS, NTPHTS_NCGC, NIEHS, DSSTox, MLSMR, MLSCN, NIH Roadmap, qHTS, NCGC
Potency is the fitted concentration of half-maximal effect.

| Structure (SMILES) | Potency | activity change, negative = cytotoxicity |
| --- | --- | --- |
| CC1=C(/C=C/C(C)=C/C=C/C(C)=C/CO)C(C)(C)CCC1 | 39.8 µM (active) |  |
| CC(C)=O |  | -4.23% |
| O=S(=O)(O)O | inactive |  |
| CCCCC/C=C\C/C=C\CCCCCCCC(=O)O |  | 0.288% |
| CC1=C2[C@@H]([C@H](C)CC[C@H]2/C=C(\C)C(=O)O)[C@H](O)C1 |  | 18.7% |
| O=C(O)CCC(=O)C(=O)O |  | 16.9% |
| O=CCCCC=O | 25.1 µM (active) |  |
| CCCCCCCC(=O)O | inactive |  |
| IC(I)I |  | -1.71% |
| CCOC(C)=O |  | 13.5% |
| CCOc1ccc2c(c1)C(C)=CC(C)(C)N2 |  | -1.62% |
| CCCCCCCC/C=C\CCCCCCCC(=O)O |  | 6.28% |
| CC(O)CO (centres undefined) | inactive |  |
| Nc1ccn([C@H]2CS[C@@H](CO)O2)c(=O)n1 |  | 11.4% |
